Measurements published in PubChem BioAssay (Tox21).
Records with an inconclusive call do not appear. Where a call stands in place of a potency, no number is given. A number with no mark means an inactive call. Activity calls are given as the source filed them. Calls come from the whole dose curve; as a rule, active = well fitted curve in the direction sought with a large enough effect in the repeat runs; inconclusive = weak or mixed curves; inactive = no such curve, though single readings can be large; an effect the other way counts as inactive or inconclusive.

Experiments:
[1] = qHTS RealTime-Glo MT Cell Viability Assay in HepG2 cells - 40 hour (AID 1224870); details: RealTime-Glo luminescence; series mostly up to 76.8 µM; note: nearly all actives have a fitted effect of over 50% in size
In short: (§1)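 HepG2 cells (600/well) mixed with RealTime-Glo MT reagent, settled 5 h at 37 C/5% CO2 before compound addition. Nonlytic NanoLuc luminescence from viable-cell prosubstrate reduction read repeatedly during 40 h treatment at 37 C.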

[2] = A CellTox Green Cytotoxicity Assay to monitor cytotoxicity in HEK293 cells - 40 hour (AID 1224871); details: CellTox Green fluorescence; series mostly up to 76.8 µM; note: nearly all actives have a fitted effect of over 45% in size; note: potency is the fitted concentration of half-maximal effect
In short: (§2)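 HEK293 cells, 600/well, were preincubated 5 hours and then exposed to compounds at 37 C for up to 40 hours. A cell-impermeant cyanine dye staining dead-cell DNA was read by fluorescence at 0, 8, 16, 24, 32 and 40 h time points.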

[3] = qHTS RealTime-Glo MT Cell Viability Assay in HEK293 cells - 16 hour (AID 1224872); details: RealTime-Glo luminescence; series mostly up to 76.8 µM; note: top concentration of the series differs between compounds; nearly all actives have a fitted effect of over 50% in size
In short: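 Luminescence generated by NanoLuc from substrate produced by living HEK293 cells served as the viability signal. Each value reflects the reading at its stated time point during continuous 40 h compound exposure at 37 C.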

[4] = qHTS RealTime-Glo MT Cell Viability Assay in HepG2 cells - 8 hour (AID 1224873); details: RealTime-Glo luminescence; series mostly up to 76.8 µM; note: nearly all actives have a fitted effect of over 55% in size
In short: as §1

[5] = qHTS RealTime-Glo MT Cell Viability Assay in HEK293 cells - 40 hour (AID 1224874); details: RealTime-Glo luminescence; max response: hits give low values; note: nearly all actives have a fitted effect of over 50% in size; note: potency is the fitted concentration of half-maximal effect
In short: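 600 cells/well were plated with the nonlytic NanoLuc/prosubstrate reagent, pre-incubated 5 h, then given 23 nL of compound in DMSO. Incubation at 37 C for 40 h, with luminescence from viable-cell-reduced substrate read repeatedly from 0 h.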

[6] = A CellTox Green Cytotoxicity Assay to monitor cytotoxicity in HEK293 cells - 24 hour (AID 1224875); details: CellTox Green fluorescence, hits give high values; series mostly up to 76.8 µM; note: nearly all actives have a fitted effect of over 45% in size
In short: as §2

[7] = A CellTox Green Cytotoxicity Assay to monitor cytotoxicity in HepG2 cells - 16 hour (AID 1224876); details: CellTox Green fluorescence; series mostly up to 76.8 µM; note: nearly all actives have a fitted effect of over 45% in size
In short: (§3)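 HepG2 cells, 600/well, preincubated 5 h with CellTox Green dye, then exposed to Tox21 compounds in DMSO at 37 C for up to 40 h. Dead-cell DNA fluorescence read at the indicated time point.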

[8] = A CellTox Green Cytotoxicity Assay to monitor cytotoxicity in HepG2 cells - 24 hour (AID 1224878); details: CellTox Green fluorescence; series mostly up to 76.8 µM; note: nearly all actives have a fitted effect of over 45% in size
In short: as §3

[9] = A CellTox Green Cytotoxicity Assay to monitor cytotoxicity in HepG2 cells - 40 hour (AID 1224879); details: CellTox Green fluorescence; series mostly up to 76.8 µM; note: nearly all actives have a fitted effect of over 40% in size
In short: as §3

[10] = qHTS RealTime-Glo MT Cell Viability Assay in HepG2 cells - 32 hour (AID 1224877); details: RealTime-Glo luminescence; series mostly up to 76.8 µM; note: nearly all actives have a fitted effect of over 55% in size
In short: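 Tox21 10K library screened in qHTS format on HepG2 cells carrying RealTime-Glo reagents. Compounds were added after a 5 h preincubation, and the luminescent signal from continuous culture was measured repeatedly during 40 h treatment.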

## CCCCNc1ccc(C(=O)OCCN(C)C)cc1
[1]
  outcome: inactive
[2]
  Potency: inactive
[3]
  Potency: inactive
[4]
  outcome: inactive
[5]
  max response: -3.43%
[6]
  outcome: inactive
[7]
  outcome: inactive
[8]
  outcome: inactive
[9]
  Potency: inactive

## CN(C)c1ccc(C=O)cc1
[1]
  outcome: inactive
[2]
  Potency: inactive
[3]
  Potency: inactive
[4]
  outcome: inactive
[5]
  max response: 14.8%
[7]
  outcome: inactive
[10]
  outcome: inactive
[8]
  outcome: inactive
[9]
  Potency: inactive

## C[Si](C)(C)C
[1]
  outcome: inactive
[2]
  Potency: inactive
[3]
  Potency: inactive
[4]
  outcome: inactive
[5]
  max response: 7.29%
[7]
  outcome: inactive
[10]
  outcome: inactive
[8]
  outcome: inactive
[9]
  Potency: inactive

## CC(CO)c1ccccc1 (centres undefined)
[1]
  outcome: inactive
[2]
  Potency: inactive
[3]
  Potency: inactive
[4]
  outcome: inactive
[5]
  max response: -0.132%
[6]
  outcome: inactive
[7]
  outcome: inactive
[9]
  Potency: inactive

## CCn1ccc(NS(=O)(=O)c2ccc(N)cc2)nc1=O
[1]
  outcome: inactive
[2]
  Potency: inactive
[3]
  Potency: inactive
[4]
  outcome: inactive
[5]
  max response: 5.4%
[6]
  outcome: inactive
[7]
  outcome: inactive
[8]
  outcome: inactive
[9]
  Potency: inactive

## CC(C)CCCC(C)(C)O
[1]
  outcome: inactive
[2]
  Potency: inactive
[3]
  Potency: inactive
[4]
  outcome: inactive
[5]
  max response: -4.36%
[7]
  outcome: inactive
[10]
  outcome: inactive
[8]
  outcome: inactive
[9]
  Potency: inactive

## COC(=O)CCCCCCCC(=O)OC
[1]
  outcome: inactive
[2]
  Potency: inactive
[3]
  Potency: inactive
[4]
  outcome: inactive
[5]
  max response: 11.9%
[6]
  outcome: inactive
[7]
  outcome: inactive
[8]
  outcome: inactive
[9]
  Potency: inactive

## FC(F)(F)c1ccccc1-n1ccnc1
[1]
  outcome: inactive
[2]
  Potency: inactive
[3]
  Potency: inactive
[4]
  outcome: inactive
[5]
  max response: -3.14%
[7]
  outcome: inactive
[10]
  outcome: inactive
[8]
  outcome: inactive
[9]
  Potency: inactive

## CN1C(C)(C)CCCC1(C)C
[1]
  outcome: inactive
[2]
  Potency: inactive
[3]
  Potency: inactive
[4]
  outcome: inactive
[5]
  max response: -1.11%
[6]
  outcome: inactive
[7]
  outcome: inactive
[8]
  outcome: inactive
[9]
  Potency: inactive

## CCC(CC)CO
[1]
  outcome: inactive
[2]
  Potency: inactive
[3]
  Potency: inactive
[4]
  outcome: inactive
[5]
  max response: 3.01%
[7]
  outcome: inactive
[10]
  outcome: inactive
[8]
  outcome: inactive
[9]
  Potency: inactive

## CO[C@@H]1[C@@H](OC(N)=O)[C@@H](O)[C@H](Oc2ccc3c(O)c(NC(=O)c4ccc(O)c(CC=C(C)C)c4)c(=O)oc3c2C)OC1(C)C
[1]
  outcome: inactive
[2]
  Potency: inactive
[3]
  Potency: inactive
[4]
  outcome: inactive
[5]
  max response: 7.28%
[7]
  outcome: inactive
[10]
  outcome: inactive
[8]
  outcome: inactive
[9]
  Potency: inactive

## CCN1CCc2nc(N)oc2CC1
[1]
  outcome: inactive
[2]
  Potency: inactive
[3]
  Potency: inactive
[4]
  outcome: inactive
[5]
  max response: 0.505%
[6]
  outcome: inactive
[7]
  outcome: inactive
[9]
  Potency: inactive

## CC1=C(C(=O)O)N2C(=O)[C@@H](NC(=O)[C@H](N)c3ccc(O)cc3)[C@H]2SC1
[1]
  outcome: inactive
[2]
  Potency: inactive
[3]
  Potency: inactive
[4]
  outcome: inactive
[5]
  max response: 13.3%
[7]
  outcome: inactive
[10]
  outcome: inactive
[8]
  outcome: inactive
[9]
  Potency: inactive

## CCCCN
[1]
  outcome: inactive
[2]
  Potency: inactive
[3]
  Potency: inactive
[4]
  outcome: inactive
[5]
  max response: 9.77%
[7]
  outcome: inactive
[10]
  outcome: inactive
[8]
  outcome: inactive
[9]
  Potency: inactive

## O=C1c2cccc3c2[C@H](CCC3)CN1[C@@H]1CN2CCC1CC2
[1]
  outcome: inactive
[2]
  Potency: inactive
[3]
  Potency: inactive
[4]
  outcome: inactive
[5]
  Potency: 6.01 µM (active)
[7]
  outcome: inactive
[10]
  outcome: inactive
[8]
  outcome: inactive
[9]
  Potency: inactive

## O=C(c1ccc(O)cc1)c1ccc(O)c(O)c1O
[1]
  outcome: inactive
[2]
  Potency: inactive
[3]
  Potency: inactive
[4]
  outcome: inactive
[5]
  max response: -10.5%
[7]
  outcome: inactive
[10]
  outcome: inactive
[8]
  outcome: inactive
[9]
  Potency: inactive

## O=S(=O)(O)c1cc(O)c2ccc(Nc3ccccc3)cc2c1
[1]
  outcome: inactive
[2]
  Potency: inactive
[3]
  Potency: inactive
[4]
  outcome: inactive
[5]
  max response: 11.9%
[6]
  outcome: inactive
[7]
  outcome: inactive
[8]
  outcome: inactive
[9]
  Potency: inactive

## CCCCCCCCSCC
[1]
  outcome: inactive
[2]
  Potency: inactive
[3]
  Potency: inactive
[4]
  outcome: inactive
[5]
  max response: 7.92%
[7]
  outcome: inactive
[10]
  outcome: inactive
[8]
  outcome: inactive
[9]
  Potency: inactive

## O=C1O[C@@H]2[C@@H](O)[C@H](O)O[C@@H]2[C@H]1O
[1]
  outcome: inactive
[2]
  Potency: inactive
[3]
  Potency: inactive
[4]
  outcome: inactive
[5]
  max response: -0.399%
[7]
  outcome: inactive
[10]
  outcome: inactive
[8]
  outcome: inactive
[9]
  Potency: inactive

## O=C1c2ccccc2C(=O)N1CCl
[1]
  outcome: inactive
[2]
  Potency: inactive
[3]
  Potency: inactive
[4]
  outcome: inactive
[5]
  max response: 1.28%
[7]
  outcome: inactive
[10]
  outcome: inactive
[8]
  outcome: inactive
[9]
  Potency: inactive

## Cc1cccc2nccnc12
[1]
  outcome: inactive
[2]
  Potency: 24.5 µM (active)
[3]
  Potency: inactive
[4]
  outcome: inactive
[5]
  max response: 6.74%
[7]
  outcome: inactive
[10]
  outcome: inactive
[8]
  outcome: inactive
[9]
  Potency: inactive

## O=C(CCN1CCN(CCO)CC1)N1c2ccccc2Sc2ccc(C(F)(F)F)cc21
[1]
  outcome: inactive
[2]
  Potency: inactive
[3]
  Potency: inactive
[4]
  outcome: inactive
[5]
  max response: -11.6%
[7]
  outcome: inactive
[10]
  outcome: inactive
[9]
  Potency: inactive

## COP(=O)(OC)OC(c1ccc(Cl)cc1)P(=O)(OC)OC (centres undefined)
[1]
  outcome: inactive
[2]
  Potency: inactive
[3]
  Potency: inactive
[4]
  outcome: inactive
[5]
  max response: 4.98%
[6]
  outcome: inactive
[7]
  outcome: inactive
[8]
  outcome: inactive
[9]
  Potency: inactive
